# Measured values reported in PubChem BioAssay (EPA / NIEHS).
# Values joined by “and” are separate entries in the source; they are usually repeats but may differ in a detail not shown here. Equal entries are not always repeated. Records with an inconclusive call do not appear. Where a structure was tested more than once in an assay, its records may differ in their call. Active and inactive are the calls of the source. Rule for the calls: active = hit-call score of the fitted dose curve at least 0.9, where 1 is the maximum; inconclusive = response in the unintended direction; inactive = score below 0.9.
# What was measured:
# [1] = molecular target: Luciferin 4-monooxygenase (Photinus pyralis) (UniProt P08659); assay: CCTE_Simmons_QuantiLum_inhib_2: CCTE's Firefly Luciferase Inhibition Assay, Simmons Lab (AID 2283767);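 for AC50: potency for inhibitors that lower luciferase luminescence relative to DMSO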
# Chain of Luciferin 4-monooxygenase (Photinus pyralis) (P08659 whole entry, looked up): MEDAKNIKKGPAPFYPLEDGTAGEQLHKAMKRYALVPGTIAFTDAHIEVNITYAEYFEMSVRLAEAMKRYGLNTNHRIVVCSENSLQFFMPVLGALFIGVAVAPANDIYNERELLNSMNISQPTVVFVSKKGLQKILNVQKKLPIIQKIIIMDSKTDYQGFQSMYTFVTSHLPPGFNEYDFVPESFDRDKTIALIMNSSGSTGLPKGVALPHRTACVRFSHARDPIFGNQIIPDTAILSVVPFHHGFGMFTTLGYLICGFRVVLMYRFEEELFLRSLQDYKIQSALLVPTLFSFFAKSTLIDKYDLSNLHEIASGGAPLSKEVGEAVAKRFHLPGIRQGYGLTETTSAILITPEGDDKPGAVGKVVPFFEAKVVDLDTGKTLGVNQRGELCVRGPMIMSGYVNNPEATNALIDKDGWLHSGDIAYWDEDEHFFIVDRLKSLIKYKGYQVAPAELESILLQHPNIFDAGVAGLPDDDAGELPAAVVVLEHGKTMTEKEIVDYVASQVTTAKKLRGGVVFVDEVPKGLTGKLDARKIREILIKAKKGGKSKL
# Summary of the method: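 Cell-free recombinant firefly luciferase (5 ng/well) in 200mM potassium phosphate with 1 mg/ml BSA, 30 min at 37C with 8 concentrations from 5 nM to 87.5 uM [final], 0.5% DMSO. Luminescence read after D-luciferin (150uM)/dATP (147uM) reagent injection, pH 7.8; triplicates.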
# [2] = test system: Thyroperoxidase (TPO), gene 445522; assay: CCTE_Simmons_GUA_TPO: CCTE's Guaiacol Assay for Thyroperoxidase (TPO) Inhibition, Simmons Lab (AID 2283750)
# Summary of the method: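 Porcine thyroid microsomes (25 ug) in 200mM potassium phosphate, preincubated 30 s at 37C with compound (8 concentrations, 5 nM–87.5 uM) and 35mM guaiacol; 1mM H2O2 starts reaction. Absorbance change at 450nm over first 80 s; loss of signal versus DMSO, three replicates.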
# [3] = ArunA_CellTiter_hNC: Viability Assessment in the ArunA Biomedical's Oris Neural Crest (hNC) Cell Migration Assay (AID 2283752)
# Summary of the method: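 Human H9-derived neural crest cells plated on Matrigel (60,000/well) with LIF and bFGF, incubated 16 h, then exposed 72 h to chemical in test medium. Viability measured with CellTiter Aqueous One reagent; loss of signal versus DMSO.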
# [4] = ArunA_CellTiter_hNP: Viability Assessment in the ArunA Biomedical's Oris Neural Crest (hNC) Cell Migration Assay (AID 2283753)
# Summary of the method: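 H9-derived hNP1 neuroprogenitors, 60,000/well on Matrigel, cultured 16 h, then 72 h chemical exposure in test medium. Cell titer via CellTiter Aqueous One; positive-direction fit vs DMSO.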
# [5] = ArunA_Migration_hNP: ArunA Biomedical's Oris Neuroprogenitor (hNP) Cell Migration Assay (AID 2283754)
# Summary of the method: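 Human H9-derived hNP1 neuroprogenitors on Matrigel with LIF/bFGF, plated around seeding stoppers for 16 h at 37C; stoppers removed at start of 72 h chemical exposure. Calcein-AM staining, fluorescence 494/517 nm in detection zone; loss-of-signal vs DMSO; cytochalasin D control.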
# [6] = ArunA_Migration_hNC: ArunA Biomedical's Oris Neural Crest (hNC) Cell Migration Assay (AID 2283755)
# Summary of the method: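 Human H9-derived neural crest stem cells, 60,000/well on Matrigel, 16 h at 37C, then 72 h chemical exposure after seeding-stopper removal. Migration into detection zone read as calcein-AM fluorescence (ex494/em517), relative to DMSO.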
# [7] = ArunA_NOG_NucleusCount: ArunA Biomedical's Neurite Outgrowth (NOG) Assay for Nucleus Count (AID 2283756)
# Summary of the method: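 Human H9-derived differentiated neurons were exposed for 48 h right after seeding. Hoechst-stained nuclei gated by size and intensity were counted by automated high-content imaging as viable neurons. Loss of signal vs DMSO.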
# [8] = ArunA_NOG_NeuriteLength: ArunA Biomedical's Neurite Outgrowth (NOG) Assay for Neurite Length (AID 2283757)
# Summary of the method: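 Differentiated human H9-derived neurons were exposed for 48 h from seeding, then stained with Hoechst and βIII-tubulin. Automated high-content imaging gave total neurite length per valid neuron, counting processes >10 um. Loss of signal was scored versus DMSO.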
# [9] = ArunA_NOG_NeuritesPerNeuron: ArunA Biomedical's Neurite Outgrowth (NOG) Assay for Neurites Per Neuron (AID 2283758)
# Summary of the method: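 Differentiated human H9-derived neurons exposed to chemicals for 48 h from seeding, then stained with Hoechst and βIII-tubulin/DyLight 488. Automated imaging counted neurites (processes >10 um) per valid neuron; loss of signal versus DMSO scored.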
# [10] = ArunA_NOG_BranchPointsPerNeurite: ArunA Biomedical's Neurite Outgrowth (NOG) Assay for Branch Points Per Neurite (AID 2283759)
# Description: ArunA_NOG (Neurite Outgrowth) is a cell-based, image-based assay that uses human H9-derived embryonic differentiated neurons (hNN). Measurements were taken 48 hours after chemical dosing in a 96-well plate.ArunA_NOG_BranchPointsPerNeurite is an assay component measured from the ArunA_NOG assay. It is designed to make measurements of neurite outgrowth related to branch points per neurite, using a form of morphology reporter, as detected with fluorescence intensity signals by HCS Fluorescent Imaging technology. Data from the assay component ArunA_NOG_BranchPointsPerNeurite was analyzed at the endpoint, ArunA_NOG_BranchPointsPerNeurite, with bidirectional fitting relative to DMSO as the negative control and baseline of activity. […]
# Chemical treatment: Differentiated hNN cells were seeded and immediately exposed to test medium for 48 h. Following chemical exposure, cell bodies were stained with Hoechst 33,258 to quantitate viable neuron count and neurites were labeled with bIII-tubulin/DyLight1 488. High content imaging assessed the neurite outgrowth endpoints: neurite total length per neuron (um), neurite count per neuron, and branch points per neurite using the methods described in (Harrill et al 2010). […] Fixed integration times for image acquisition in each channel were determined by manual sampling of control-treated wells across multiple plates. […]
smiles,measurement,setting,value
CCn1nc(Cc2ccccc2)cc1C1CCN(C[C@H]2C[C@H](N(C)[C@@H](C(=O)O)C(C)C)C[C@@H]2c2cccc(F)c2)CC1,outcome,[1],inactive
CCOc1cccc(-n2cc(C(=O)N3CCN(c4cc(C(=O)O)c5ccccc5c4)CC3)nc2-c2ccc(C)cc2)c1,outcome,[1],inactive
CC/C(=C\C(=N/O)C(N)=O)C(C)[N+](=O)[O-] (configuration not stated),outcome,[1],inactive
CCNc1ccccc1,outcome,[2],inactive
same,outcome,[1],inactive
Nc1ccc(Nc2ccccc2)cc1,outcome,[1],inactive
Cc1ccc(N)cc1O,AC50,[2],3.61 µM (active)
same,AC50,[1],17.4 µM (active)
NC(=O)NO,outcome,[1],inactive
CCC(C)(C)C(=O)O[C@H]1C[C@@H](C)C=C2C=C[C@H](C)[C@H](CC[C@@H]3C[C@@H](O)CC(=O)O3)[C@H]21,outcome,[1],inactive
CC(C)=CCC/C(C)=C\CO,outcome,[1],inactive
CC(C)=CCCC(C)=CC=O,outcome,[1],inactive
O=C(O)CCN(C1(C(=O)NO)CCCC1)S(=O)(=O)c1ccc(Oc2ccc(F)cc2)cc1,outcome,[1],inactive
CN(C)c1ccc(Cc2ccc(N(C)C)cc2)cc1,outcome,[1],inactive
Cc1[nH]cnc1C[C@H]1CCc2c(C)c3ccccc3n2C1=O,outcome,[1],inactive
C[C@](N)(Cc1ccc(O)c(O)c1)C(=O)O,AC50,[1],53.8 µM (active)
CCCN(C1CCN(C(=O)C2CCNCC2)CC1)[C@@H]1CCc2ccc(OC)cc2C1,outcome,[1],inactive
CN(C)c1ccc(N=NS(=O)(=O)O)cc1,outcome,[1],inactive
Oc1ccc2c(c1)-c1ccccc1C2,outcome,[1],inactive
Nc1nc2ncc(CNc3ccc(C(=O)N[C@@H](CCC(=O)O)C(=O)O)cc3)nc2c(=O)[nH]1,outcome,[2],inactive
same,outcome,[1],inactive
O=C(OC[C@H]1O[C@@H](OC(=O)c2cc(O)c(O)c(OC(=O)c3cc(O)c(O)c(O)c3)c2)[C@H](OC(=O)c2cc(O)c(O)c(OC(=O)c3cc(O)c(O)c(O)c3)c2)[C@@H](OC(=O)c2cc(O)c(O)c(OC(=O)c3cc(O)c(O)c(O)c3)c2)[C@@H]1OC(=O)c1cc(O)c(O)c(OC(=O)c2cc(O)c(O)c(O)c2)c1)c1cc(O)c(O)c(OC(=O)c2cc(O)c(O)c(O)c2)c1,AC50,[1],21.6 µM (active)
Cn1cnc([N+](=O)[O-])c1Sc1ncnc2nc[nH]c12,outcome,[1],inactive
On1ccccc1=S,AC50,[2],85.9 µM (active)
same,AC50,[1],9 µM (active)
CC(C)c1cccc(C(C)C)c1N1C(=O)c2ccc(O)cc2C1=O,AC50,[3],4.05 µM (active) and 11.8 µM (active)
same,AC50,[4],20.7 µM (active)
same,AC50,[5],7.81 µM (active) and 3.04 µM (active)
same,AC50,[6],7.71 µM (active) and 2.24 µM (active)
same,outcome,[7],inactive
same,AC50,[8],13.3 µM (active)
same,outcome,[8],inactive
same,AC50,[9],5 µM (active) and 13.3 µM (active)
same,outcome,[10],inactive
CC(C)=CCCC(C)CCO (configuration not stated),outcome,[1],inactive
O=C(CCCCCCCCc1cccnc1)N1CCC(C=C(c2ccccc2)c2ccccc2)CC1,outcome,[1],inactive
O=C(O)c1cccc(N(Cc2cccnc2)c2ccc(OC(F)F)c(OC(F)F)c2)c1,outcome,[1],inactive
CCCCCCc1ccc(O)cc1O,outcome,[1],inactive
O=P(OC(CCl)CCl)(OC(CCl)CCl)OC(CCl)CCl,outcome,[3],inactive
same,outcome,[4],inactive
same,outcome,[5],inactive
same,AC50,[6],1.97 µM (active)
same,outcome,[7],inactive
same,outcome,[8],inactive
same,outcome,[9],inactive
same,outcome,[10],inactive
same,outcome,[1],inactive
CCOC(=O)c1ccc(C2CCC(NC[C@H](O)COc3ccc(O)c(NS(C)(=O)=O)c3)CC2)cc1 (some centres not stated),outcome,[1],inactive
O=c1n(CC2CO2)c(=O)n(CC2CO2)c(=O)n1CC1CO1 (configuration not stated),outcome,[1],inactive
CC[C@H](C)C(=O)O[C@H]1C[C@@H](C)C=C2C=C[C@H](C)[C@H](CC[C@@H]3C[C@@H](O)CC(=O)O3)[C@H]21,AC50,[1],77.6 µM (active)
same,outcome,[1],inactive
CC(C)(O)c1coc(S(=O)(=O)NC(=O)Nc2c3c(cc4c2CCC4)CCC3)c1,outcome,[1],inactive
